Measured values published in PubChem BioAssay (NCATS).
“And” between values parts separate entries of the source, which are not always exact repeats. Equal values may be shown once. A number with no mark means an inactive call. The source made the active and inactive calls. Calls come from the whole dose curve; as a rule, active = well fitted cell-killing curve with a large enough effect; inconclusive = small, poorly fitted or top-dose-only effect, or effect the other way; inactive = flat fitted curve, though single readings scatter.
Potency is the fitted concentration of half-maximal effect.

Test: MultiTox-Fluor Cytotoxicity Assay - LYMP1-003 - Dead Cells (AID 961); note: nearly all actives have a fitted effect of over 70% in size;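 for cytotoxicity (dead cells): 0% = DMSO and 100% = tetraoctylammonium bromide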
Conditions: LYMP1-003 lymphoblastoid cells, dead-cell protease fluorescence; series mostly up to 92.2 µM; cytotoxicity (dead cells): at the top concentration
From the text: NIH Chemical Genomics Center [NCGC]
NIH Molecular Libraries Screening Centers Network [MLSCN]
National Institutes of Environmental Health Sciences [NIEHS]
National Toxicology Program [NTP]
We have developed a 1536-well cell-based assay for quantitative high throughput screening (qHTS) against a number of cell lines to determine in vitro cytotoxicity of small molecules. This particular assay uses a human lymphoblastoid cell line (LYMP1-003) purchased from Coriell Institute.
NCGC Assay Protocol Summary:
The MultiTox-Fluor Cytotoxicity Assay (Promega) is a homogeneous method to simultaneously measure the relative number of live and dead cells in culture by detecting changes in cell membrane integrity. There are two fluorogenic peptide substrates in the assay reagent. Viable cells are determined when the cell-permeant substrate (GF-AFC) enters the cell and is cleaved by protease from live cells resulting in liberated fluorophore. This live-cell protease activity restricted to viable cells is proportional to cell number. The dead cells are determined by using fluorogenic cell-impermeant peptide substrate (bis-AAF-R110) which cleaved by dead cell proteases leaking from damaged cell membrane.
Using the MultiTox-Fluor Cytotoxicity Assay, the relative number of dead cells was measured in the lymphoblastoid cell line with complete culture medium following compound treatment for 16 hours. The assay was performed in opaque black Kalypsys 1536-well plates. In the screen, tetraoctylammonium bromide was used as positive control. Library compounds were measured for their ability to cause acute toxicity in the cell line, as reflected by an increase in dead cell protease activity, in a concentration-dependent manner. Data were normalized to the controls for basal activity (DMSO only) and 100% stimulation (15 uM tetraoctylammonium bromide). AC50 values were determined from concentration-response data modeled with the standard Hill equation.
qHTS protocol for MultiTox-Fluor Cytotoxicity assay
[Step] [Parameter] [Value] [Description]
1. Reagent; 5 uL; 2500 lymphoblastoid cells/well
2. Time; 5 hr; 37 C incubation
4. Controls; 23 nL; Tetraoctylammonium bromide 6.4pM to 92 uM
5. Time; 16 hr; 37 C incubation
6. Reagent; 5 uL; MuliTox-Fluor Assay reagent
7. Time; 60 min; Room Temperature
8. Detection; dead-cell fluorescence (Ex/Em=485/520); EnVision plate reader
Keywords: cytotoxicity, lymphoblastoid cell line, fluorescence, NTPHTS, NTPHTS_NCGC, NIEHS, EPA, DSSTox, MLSMR, MLSCN, NIH Roadmap, qHTS, NCGC
For Clc1ccccc1Cl, the “cytotoxicity (dead cells)” value was -7.74%. In the case of O=[N+]([O-])c1ccccc1, the “cytotoxicity (dead cells)” value is reported as -10.8%. With O=CC=O the “cytotoxicity (dead cells)” value was -20%. For CC(C)CCON=O, the “cytotoxicity (dead cells)” value was -6.46%. In the case of [O]=[Cr](=[O])([OH])[O][Cr](=[O])(=[O])[OH], the Potency is reported as “inactive”. In the case of C[C@]12CCC(=O)C[C@@H]1CC[C@@H]1[C@@H]2CC[C@]2(C)[C@@H](O)CC[C@@H]12, the “cytotoxicity (dead cells)” value is reported as 14.3%. In the case of O=C/C=C/c1ccccc1, the Potency is reported as “inactive”. In the case of CC(C)(C)c1cc(O)ccc1O, the Potency is reported as “inactive”. For ClC(Cl)(Cl)Cl, the Potency was “inactive”. For CC(C)Nc1ccc(Nc2ccccc2)cc1, the Potency was 25.1 µM (active). With CCOC(=O)c1ccccc1C(=O)OCC the Potency was “inactive”. In the case of COc1ccc2c(c1OC)C(=O)OC2C1c2cc3c(cc2CCN1C)OCO3 (stereo not given), the “cytotoxicity (dead cells)” value is reported as 0.321%. For COC1=CC(=O)O[C@@H](/C=C/c2ccccc2)C1, the “cytotoxicity (dead cells)” value was -6.41%. With O=C1C2CC=CCC2C(=O)N1SC(Cl)(Cl)Cl (stereo not given) the Potency was 10 µM (active) and 7.94 µM (active). In the case of C[C@H]1CCC[C@H](O)CCCCCc2cc(O)cc(O)c2C(=O)O1, the “cytotoxicity (dead cells)” value is reported as -5.68%. For C[C@H]1CC[C@@H]2[C@@H](C)[C@H]3[C@H](C[C@H]4[C@@H]5CC=C6CC(O[C@@H]7O[C@H](CO)[C@H](O)[C@H](O[C@@H]8O[C@H](CO)[C@@H](O)[C@H](O)[C@H]8O)[C@H]7O[C@H]7O[C@@H](C)[C@H](O)[C@@H](O)[C@H]7O)CC[C@]6(C)[C@H]5CC[C@]34C)N2C1 (stereo not given in full), the Potency was 20 µM (active). For Oc1cc(Cl)c(Cl)cc1Cl, the “cytotoxicity (dead cells)” value was 7.92%. With ClC=C(Cl)Cl the “cytotoxicity (dead cells)” value was -16.2%. In the case of NNC(N)=O, the “cytotoxicity (dead cells)” value is reported as -7.01%. In the case of CCCCCCCCOC(=O)c1ccccc1C(=O)OCCCCCCCC, the “cytotoxicity (dead cells)” value is reported as -13%. For CCCCCl, the “cytotoxicity (dead cells)” value was -6.89%. For O=C1C=CC(=O)C=C1, the “cytotoxicity (dead cells)” value was -2.32%. With [O]=[Cd] the “cytotoxicity (dead cells)” value was 2.5%. For C=CCN=C=S, the “cytotoxicity (dead cells)” value was -3.45%. For ClCC1CO1 (stereo not given), the “cytotoxicity (dead cells)” value was -9.99%. With O=C1CCO1 the “cytotoxicity (dead cells)” value was -0.23%. In the case of S=C=S, the “cytotoxicity (dead cells)” value is reported as -3.46%. With O=Cc1ccco1 the “cytotoxicity (dead cells)” value was 1.94%. For O=[N+]([O-])c1ccc(F)c([N+](=O)[O-])c1, the “cytotoxicity (dead cells)” value was -12%. With O=C(O)C(Cl)(Cl)Cl the Potency was “inactive”.
